# Tests used:
# Settings in all cases: 72 h, relative to cycloheximide control, log10 luminescence
# CHRF288-11 = test system: CHRF288-11
# CMK = test system: CMK
# CMS = test system: CMS
# M07e = test system: M07e
# ML-2 = test system: ML-2
# MOLM-13 = test system: MOLM-13
# MV4-11 = test system: MV4-11
# U937 = test system: U937
structure (smiles),measurement,setting,value
"C[C@]12CC[C@@H]3c4ccc(OC(=O)N(CCCl)CCCl)cc4CC[C@H]3[C@@H]1CC[C@@H]2OP(=O)(O)O [SJ000518944-1, ES[…] SODIUM]",CHRF288-11 %inh,CHRF288-11,1.087%
same,CMK %inh,CMK,-3.517%
same,CMS %inh,CMS,-0.5738%
same,M07e %inh,M07e,1.122%
same,ML-2 %inh,ML-2,0.1396%
same,MOLM-13 %inh,MOLM-13,1.341%
same,MV4-11 %inh,MV4-11,2.919%
same,U937 %inh,U937,-1.233%
